# Results reported in the supplement of paper PMC11732987, “Enantioselective OTUD7B fragment discovery through chemoproteomics screening and high-throughput optimisation” (Communications Chemistry, 2025).
# Values without a mark were called inactive.
# Key:
# Test in all cases: log2 ratio of Biotin-Ahx-Ub-VS probe labelling (fragment/DMSO); higher = less target engagement (more negative = stronger competition), active = hit call of the paper (q ≤ 0.05, log2 ratio ≤ -1)
# Conditions in all cases: compound concentration: 200 uM; treatment time: 3 h
# USP19 = target: T1, USP19 (UniProt O94966)
# T1 sequence (whole entry): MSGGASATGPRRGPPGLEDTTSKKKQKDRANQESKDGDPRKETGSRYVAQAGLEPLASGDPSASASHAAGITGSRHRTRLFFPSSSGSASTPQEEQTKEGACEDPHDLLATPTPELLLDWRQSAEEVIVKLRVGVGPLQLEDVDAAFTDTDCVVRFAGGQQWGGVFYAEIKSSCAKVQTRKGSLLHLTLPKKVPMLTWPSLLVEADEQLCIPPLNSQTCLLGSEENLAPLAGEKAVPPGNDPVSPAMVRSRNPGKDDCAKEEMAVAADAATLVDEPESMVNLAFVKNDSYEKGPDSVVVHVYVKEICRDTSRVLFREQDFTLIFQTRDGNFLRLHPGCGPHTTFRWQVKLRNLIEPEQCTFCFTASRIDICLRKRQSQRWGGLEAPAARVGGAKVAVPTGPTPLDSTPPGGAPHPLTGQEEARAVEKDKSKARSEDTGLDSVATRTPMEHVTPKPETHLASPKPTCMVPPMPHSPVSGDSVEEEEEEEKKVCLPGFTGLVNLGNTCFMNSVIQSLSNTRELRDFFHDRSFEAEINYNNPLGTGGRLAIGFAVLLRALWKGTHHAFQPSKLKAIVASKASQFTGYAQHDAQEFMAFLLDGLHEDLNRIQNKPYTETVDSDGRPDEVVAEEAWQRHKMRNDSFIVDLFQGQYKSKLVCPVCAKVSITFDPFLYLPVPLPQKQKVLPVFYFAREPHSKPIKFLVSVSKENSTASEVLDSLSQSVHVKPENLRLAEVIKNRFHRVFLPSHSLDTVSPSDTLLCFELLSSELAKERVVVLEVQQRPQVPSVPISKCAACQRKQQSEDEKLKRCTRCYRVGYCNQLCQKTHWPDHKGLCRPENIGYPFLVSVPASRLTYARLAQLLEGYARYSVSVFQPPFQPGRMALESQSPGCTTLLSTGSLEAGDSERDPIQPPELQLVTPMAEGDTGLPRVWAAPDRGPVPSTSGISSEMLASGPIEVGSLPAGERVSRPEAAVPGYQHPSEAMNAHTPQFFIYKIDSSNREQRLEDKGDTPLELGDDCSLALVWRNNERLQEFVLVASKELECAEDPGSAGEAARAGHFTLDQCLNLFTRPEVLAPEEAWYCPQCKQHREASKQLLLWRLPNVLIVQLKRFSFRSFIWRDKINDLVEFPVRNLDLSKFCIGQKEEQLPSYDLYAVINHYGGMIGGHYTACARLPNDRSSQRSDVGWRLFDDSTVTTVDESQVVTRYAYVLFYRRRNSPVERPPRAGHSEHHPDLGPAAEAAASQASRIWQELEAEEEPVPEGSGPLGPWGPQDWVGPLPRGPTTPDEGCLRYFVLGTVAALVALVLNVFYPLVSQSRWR
# Procedure, shortened: (§1)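 HEK293T lysate in Tris/CHAPS/IGEPAL buffer with protease inhibitors (495 µg per sample) was given fragment at 200 µM or vehicle for 3 h, in triplicate. It then received Biotin-Ahx-Ub-VS at 0.5 µM final for 1 h. Labelled DUBs were NeutrAvidin-enriched, digested with LysC and trypsin, and run by diaPASEF LC-MS/MS. Values are average log2 fragment/vehicle ratios by unpaired t-test on global-median-normalised Spectronaut quantities of proteins with ≥2 unique peptides.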
# USP24 = USP24 (UniProt Q9UPU5)
# Procedure, shortened: as §1
# USP25 = target: T2, USP25 (UniProt Q9UHP3)
# T2 sequence (whole entry): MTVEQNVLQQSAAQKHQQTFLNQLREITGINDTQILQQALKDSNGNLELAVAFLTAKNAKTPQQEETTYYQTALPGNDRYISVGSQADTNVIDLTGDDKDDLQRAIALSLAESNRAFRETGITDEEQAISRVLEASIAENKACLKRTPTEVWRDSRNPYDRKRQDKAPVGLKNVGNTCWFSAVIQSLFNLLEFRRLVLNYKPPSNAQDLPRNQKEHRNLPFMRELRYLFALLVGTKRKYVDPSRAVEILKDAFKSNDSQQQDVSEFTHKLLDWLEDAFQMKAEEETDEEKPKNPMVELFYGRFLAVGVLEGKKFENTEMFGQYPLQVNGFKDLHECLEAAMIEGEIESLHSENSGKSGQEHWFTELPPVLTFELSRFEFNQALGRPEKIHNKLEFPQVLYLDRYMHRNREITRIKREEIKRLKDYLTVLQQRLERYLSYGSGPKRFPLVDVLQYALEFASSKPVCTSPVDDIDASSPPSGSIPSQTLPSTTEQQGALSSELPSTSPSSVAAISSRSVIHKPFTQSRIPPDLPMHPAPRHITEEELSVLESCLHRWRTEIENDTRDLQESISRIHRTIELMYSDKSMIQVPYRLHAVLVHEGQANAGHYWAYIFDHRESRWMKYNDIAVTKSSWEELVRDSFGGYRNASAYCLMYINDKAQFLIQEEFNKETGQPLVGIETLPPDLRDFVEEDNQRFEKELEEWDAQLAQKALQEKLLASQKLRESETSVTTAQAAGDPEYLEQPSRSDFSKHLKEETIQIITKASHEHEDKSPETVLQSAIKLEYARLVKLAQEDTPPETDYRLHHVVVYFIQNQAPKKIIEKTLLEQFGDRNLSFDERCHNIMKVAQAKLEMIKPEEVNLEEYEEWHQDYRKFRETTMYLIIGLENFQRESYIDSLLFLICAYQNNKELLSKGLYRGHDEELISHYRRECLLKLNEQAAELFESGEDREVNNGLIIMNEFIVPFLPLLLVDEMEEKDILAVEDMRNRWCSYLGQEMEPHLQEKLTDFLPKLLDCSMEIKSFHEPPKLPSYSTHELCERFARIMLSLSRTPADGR
# Procedure, shortened: as §1
# USP28 = target: T3, USP28 (UniProt Q96RU2)
# T3 sequence (whole entry): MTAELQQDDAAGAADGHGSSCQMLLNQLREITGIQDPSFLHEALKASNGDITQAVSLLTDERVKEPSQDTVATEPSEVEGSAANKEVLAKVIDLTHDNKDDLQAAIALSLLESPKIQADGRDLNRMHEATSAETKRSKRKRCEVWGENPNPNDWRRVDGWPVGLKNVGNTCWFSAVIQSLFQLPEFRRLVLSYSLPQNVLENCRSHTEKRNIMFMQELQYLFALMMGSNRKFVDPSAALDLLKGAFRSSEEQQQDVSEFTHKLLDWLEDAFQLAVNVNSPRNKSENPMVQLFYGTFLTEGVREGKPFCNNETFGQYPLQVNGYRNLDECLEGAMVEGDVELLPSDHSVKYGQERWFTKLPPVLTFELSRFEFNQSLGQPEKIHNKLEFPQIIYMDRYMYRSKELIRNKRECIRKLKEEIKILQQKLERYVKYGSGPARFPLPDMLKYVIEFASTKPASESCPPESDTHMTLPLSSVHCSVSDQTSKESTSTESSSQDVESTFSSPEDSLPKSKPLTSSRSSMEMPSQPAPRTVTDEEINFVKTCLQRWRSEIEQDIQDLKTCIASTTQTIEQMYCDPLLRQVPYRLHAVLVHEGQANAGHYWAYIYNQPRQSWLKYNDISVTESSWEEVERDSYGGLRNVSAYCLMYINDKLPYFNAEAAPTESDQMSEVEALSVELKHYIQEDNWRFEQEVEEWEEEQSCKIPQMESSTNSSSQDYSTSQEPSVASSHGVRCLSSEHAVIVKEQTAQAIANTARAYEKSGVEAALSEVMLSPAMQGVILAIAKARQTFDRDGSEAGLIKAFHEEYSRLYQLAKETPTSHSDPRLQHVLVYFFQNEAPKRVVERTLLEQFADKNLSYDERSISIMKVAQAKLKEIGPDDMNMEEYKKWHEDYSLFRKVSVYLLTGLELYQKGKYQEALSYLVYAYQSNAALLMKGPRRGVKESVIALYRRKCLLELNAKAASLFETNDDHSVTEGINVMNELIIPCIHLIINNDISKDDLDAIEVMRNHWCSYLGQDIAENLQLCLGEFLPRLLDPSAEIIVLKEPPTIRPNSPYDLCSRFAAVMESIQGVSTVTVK
# Procedure, shortened: as §1
# USP24, sequence (Q9UPU5 whole entry): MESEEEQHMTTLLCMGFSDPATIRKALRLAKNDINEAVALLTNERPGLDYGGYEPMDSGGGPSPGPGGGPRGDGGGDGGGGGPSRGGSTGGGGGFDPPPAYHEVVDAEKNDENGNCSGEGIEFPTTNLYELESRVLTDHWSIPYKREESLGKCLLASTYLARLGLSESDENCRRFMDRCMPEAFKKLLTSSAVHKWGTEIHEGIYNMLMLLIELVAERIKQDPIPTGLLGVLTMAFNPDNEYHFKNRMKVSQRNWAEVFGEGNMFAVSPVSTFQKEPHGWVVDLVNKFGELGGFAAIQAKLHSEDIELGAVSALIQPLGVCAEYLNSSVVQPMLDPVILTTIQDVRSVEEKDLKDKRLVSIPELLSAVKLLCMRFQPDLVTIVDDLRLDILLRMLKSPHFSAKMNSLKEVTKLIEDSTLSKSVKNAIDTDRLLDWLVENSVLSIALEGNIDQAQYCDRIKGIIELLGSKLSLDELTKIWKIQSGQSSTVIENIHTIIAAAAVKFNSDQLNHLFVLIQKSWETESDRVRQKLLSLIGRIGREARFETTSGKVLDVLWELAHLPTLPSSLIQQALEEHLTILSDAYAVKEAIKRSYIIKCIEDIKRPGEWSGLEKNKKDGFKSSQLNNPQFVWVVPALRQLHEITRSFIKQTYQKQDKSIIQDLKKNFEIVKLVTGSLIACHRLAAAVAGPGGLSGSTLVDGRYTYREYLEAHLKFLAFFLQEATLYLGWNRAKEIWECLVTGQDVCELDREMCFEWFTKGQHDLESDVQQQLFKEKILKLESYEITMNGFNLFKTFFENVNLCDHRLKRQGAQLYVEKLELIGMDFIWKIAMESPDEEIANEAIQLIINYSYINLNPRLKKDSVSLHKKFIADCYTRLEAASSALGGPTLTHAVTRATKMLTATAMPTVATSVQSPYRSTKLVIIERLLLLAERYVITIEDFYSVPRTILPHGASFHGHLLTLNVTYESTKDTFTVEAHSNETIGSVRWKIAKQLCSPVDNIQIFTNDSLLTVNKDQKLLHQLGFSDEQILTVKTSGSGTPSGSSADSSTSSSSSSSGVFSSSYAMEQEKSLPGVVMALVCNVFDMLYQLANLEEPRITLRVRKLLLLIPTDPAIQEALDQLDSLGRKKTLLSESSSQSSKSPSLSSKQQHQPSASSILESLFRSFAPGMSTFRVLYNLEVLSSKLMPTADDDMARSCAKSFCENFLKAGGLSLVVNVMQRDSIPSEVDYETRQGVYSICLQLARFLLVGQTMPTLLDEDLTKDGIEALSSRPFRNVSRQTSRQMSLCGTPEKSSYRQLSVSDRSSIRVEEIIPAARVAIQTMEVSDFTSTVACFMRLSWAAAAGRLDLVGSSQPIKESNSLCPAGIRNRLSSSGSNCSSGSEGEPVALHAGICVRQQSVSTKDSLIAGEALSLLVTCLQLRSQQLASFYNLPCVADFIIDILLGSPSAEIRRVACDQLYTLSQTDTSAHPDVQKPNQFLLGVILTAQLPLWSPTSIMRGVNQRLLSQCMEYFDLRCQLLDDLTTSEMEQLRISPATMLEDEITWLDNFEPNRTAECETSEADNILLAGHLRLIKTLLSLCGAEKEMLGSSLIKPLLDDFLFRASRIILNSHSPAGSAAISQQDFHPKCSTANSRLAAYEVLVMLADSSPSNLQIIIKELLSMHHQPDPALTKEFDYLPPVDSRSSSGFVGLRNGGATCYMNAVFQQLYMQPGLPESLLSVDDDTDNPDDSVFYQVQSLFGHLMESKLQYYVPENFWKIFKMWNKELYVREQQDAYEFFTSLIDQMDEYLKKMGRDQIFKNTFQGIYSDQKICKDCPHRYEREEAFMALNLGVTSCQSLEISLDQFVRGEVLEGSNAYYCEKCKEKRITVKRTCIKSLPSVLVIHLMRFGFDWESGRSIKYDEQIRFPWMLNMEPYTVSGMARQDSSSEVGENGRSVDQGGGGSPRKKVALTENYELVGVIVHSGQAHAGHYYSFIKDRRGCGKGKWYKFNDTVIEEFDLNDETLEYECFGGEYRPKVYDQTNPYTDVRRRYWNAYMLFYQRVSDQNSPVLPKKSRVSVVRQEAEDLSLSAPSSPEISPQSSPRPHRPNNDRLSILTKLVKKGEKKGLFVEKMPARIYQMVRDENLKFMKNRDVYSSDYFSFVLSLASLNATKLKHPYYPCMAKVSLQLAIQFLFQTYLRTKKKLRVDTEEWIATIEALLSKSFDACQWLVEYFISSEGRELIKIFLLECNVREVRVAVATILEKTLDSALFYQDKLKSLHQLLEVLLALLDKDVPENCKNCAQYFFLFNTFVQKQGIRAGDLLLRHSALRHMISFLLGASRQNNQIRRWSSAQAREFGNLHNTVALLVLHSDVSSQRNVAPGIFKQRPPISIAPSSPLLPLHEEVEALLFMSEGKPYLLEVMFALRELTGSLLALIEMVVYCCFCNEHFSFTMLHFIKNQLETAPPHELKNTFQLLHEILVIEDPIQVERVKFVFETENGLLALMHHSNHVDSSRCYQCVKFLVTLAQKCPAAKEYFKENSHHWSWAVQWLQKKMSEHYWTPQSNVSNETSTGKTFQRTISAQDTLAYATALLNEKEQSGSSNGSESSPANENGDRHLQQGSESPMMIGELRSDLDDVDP
smiles,measurement,setting,value
O=C(CCl)Nc1ccc(N2CCCC2=O)cc1,log2 ratio of Biotin-Ahx-Ub-VS probe labelling,USP19,-0.0288
same,log2 ratio of Biotin-Ahx-Ub-VS probe labelling,USP24,-0.284
same,log2 ratio of Biotin-Ahx-Ub-VS probe labelling,USP25,-1.8 (active)
same,log2 ratio of Biotin-Ahx-Ub-VS probe labelling,USP28,-1.25 (active)
